# From PubChem BioAssay AID372 (MTDP, 2006)
# Hit rate of the full screen: of about 100,000 compounds, about 770 (0.77%) were called active. This is one part of a sample in which actives are shown more often than they occur. A number with no mark means an inactive call. Rule as the data show it: active = inhibition above about 50%; inactive = the rest.
# Molecular target: Gag-Pol polyprotein (Human immunodeficiency virus type 1 group M subtype B (isolate HXB2)) (UniProt P04585)
# Assay: RNase H inhibition, HIV 1 Gag Pol polyprotein, FRET biochemical assay, screening (AID 372)
# Settings: HIV-1 RT RNase H, FRET RNA/DNA substrate fluorescence; at 10 µM; active compounds read high
row,Structure (SMILES),inhibition
1,Cc1ccc(S(=O)(=O)NC(=O)OC(c2ccccc2)C(F)(F)F)cc1 (centres undefined),0%
2,C=CCn1cc(/C=c2\sc3n(c2=O)C(c2ccc(SC)cc2)C(C(=O)OCC)=C(C)N=3)c2ccccc21 (centres undefined),24%
3,CCCC(=O)Nc1cc(-c2nc3cc(Cl)ccc3o2)ccc1C,12%
4,Cc1nc2ccccc2n1C(=O)c1ccc([N+](=O)[O-])cc1,0%
5,O=C(NC(=S)Nc1ccc(-c2nc3ccccc3s2)cc1)c1cccc(F)c1,34%
6,Oc1ccc(/C=N/Nc2nncc(-c3ccccc3)n2)c(O)c1,23%
7,CCCn1c(O)c(N=NC(=O)C2COc3cc4ccccc4cc3O2)c2ccccc21 (centres undefined),34%
8,CCOC(=O)c1sc(N/N=C/c2ccccc2O)nc1C,58% (active)
9,CCN(CC)c1ccc(Nc2nc(-c3sc(N)nc3C)cs2)cc1,28%
10,CC(=O)Nc1ccc2c(c1)C(=O)OC2(c1ccc(N(C)C)cc1)c1ccc(N(C)C)cc1,17%
11,Cc1ccccc1-c1nc2ccccc2c(=O)n1/N=C/c1c[nH]c2ccccc12,10%
12,Cc1nc(-c2ccccc2)sc1C(=O)Nc1ccc(Br)cc1,15%
13,CCOC(=O)c1cccc(Nc2ncnc3ccc(C)cc23)c1,0%
14,COc1ccc(C(=O)Nc2ccc(/C=C/C(=O)c3ccccc3)cc2)cc1,8%
15,Cc1cc(C)cc(N(CC(=O)NCCSCc2ccc(Cl)cc2)S(C)(=O)=O)c1,57% (active)
16,Cc1cccc(NC(=S)NC(=O)/C=C/c2ccccc2)c1,6%
17,Cc1ccc(NC(=O)/C=C/c2ccc(Cl)cc2)cc1,8%
18,CC1=C(C(=O)OCCOc2ccccc2)C(c2ccc(O)cc2)C2=C(CC(c3ccccc3)CC2=O)N1 (centres undefined),9%
19,CC(C)COc1ccc(/C=C2\SC(=S)NC2=O)c2ccccc12,51% (active)
20,Cc1ccn2c(-c3csc(Nc4ccc(O)cc4)n3)c(C)nc2c1,8%
21,CN(C)c1nc(-c2ccccc2)c2cc(Cl)ccc2n1,13%
22,CCOc1ccc(C(=O)NC(=S)Nc2ccc(Cl)cc2)cc1Cl,7%

row,Structure (SMILES),inhibition
1,Cc1cccc(C(=O)NCC(O)c2ccccc2)c1 (centres undefined),11%
2,O=C(/C=C/c1ccco1)Nc1ccc(-c2nc3cc(Cl)ccc3o2)cc1,51% (active)
3,CCOC(=O)C1=C(C)N=c2s/c(=C\c3ccc(-c4ccc(C)c([N+](=O)[O-])c4)o3)c(=O)n2C1c1ccc2c(c1)OCO2 (centres undefined),8%
4,CCOC(=O)C1=C(C)N=c2s/c(=C\c3ccc(-c4ccc(Cl)cc4Cl)o3)c(=O)n2C1c1ccc(C)cc1 (centres undefined),5%
5,CCCCOC(=O)C1=C(C)NC(=O)NC1c1ccc(Br)cc1 (centres undefined),23%
6,O=C(Cc1ccc(Cl)cc1)Nc1ccc2nn(-c3ccc(F)cc3)nc2c1,41%
7,Cc1cccc2c1[nH]c1nc(N/N=C\c3cccc(O)c3)nnc12,14%
8,COc1cccc(NC(=O)c2ccc(CN(c3ccc(C)c(C)c3)S(C)(=O)=O)cc2)c1,3%
9,O=C(/C=C/c1ccccc1)NC(=S)Nc1ccc(NC(=O)c2ccccc2)cc1,9%
10,COc1ccc(OCC(=O)N/N=C/c2ccc(OC)c(Br)c2)cc1,2%
11,O=C(NC(=S)Nc1ccc(F)c([N+](=O)[O-])c1)c1cccc(Cl)c1,22%
12,Cc1c(NC(=O)COc2ccc(Cl)cc2Cl)cccc1[N+](=O)[O-],15%
13,N=C1/C(=C/c2ccc(-c3ccccc3Cl)o2)C(=O)N=C2SC(c3ccccc3)=NN12,56% (active)
14,Cc1cc(I)ccc1NC(=O)c1ccc(-c2ccccc2[N+](=O)[O-])o1,49%
15,CCOC(=O)C1=C(C)N=c2s/c(=C\c3ccc(-c4ccc(Cl)cc4[N+](=O)[O-])o3)c(=O)n2C1c1ccc(OC)cc1 (centres undefined),43%
16,Cc1ccccc1-n1c(O)c(/C=C2\C=CC=N2)c(=O)[nH]c1=O,1%
17,CCOc1ccc(Cc2c(O)n(-c3ccccc3)c(=S)[nH]c2=O)cc1,18%
18,O=C(O)c1cccc(C(=O)O)c1N(c1ccccc1)c1ccccc1,40%
19,O=C(NC(=S)Nc1ccc2oc(-c3ccc(Cl)cc3Cl)nc2c1)c1ccc(F)cc1,17%
20,CCOC(=O)c1ccccc1NC(=O)COc1ccc(Cl)cc1C,50% (active)
21,COc1cc(/C=C2\SC(=S)NC2=O)cc(Br)c1OC(C)=O,4%
22,Cc1ccc([N+](=O)[O-])cc1-c1[nH]c(-c2ccc(C#N)cc2)nc1-c1ccccc1,57% (active)

row,Structure (SMILES),inhibition
1,COc1ccc(/C=C\C(=O)Nc2ccc3oc(-c4cccnc4)nc3c2)cc1,7%
2,CCOC(=O)c1sc(N/N=C/c2ccccc2)nc1C,47%
3,Cc1ncc(CO)c(/C=N/Nc2ccccc2)c1O,13%
4,CC1=C(C#N)C(=O)NC(=O)/C1=C\c1ccc(-c2cc(C)c(C)cc2[N+](=O)[O-])o1,56% (active)
5,CC(=O)N(c1ccccc1)C1CC(C)Nc2ccccc21 (centres undefined),1%
6,COc1ccc(/C=C/C(=O)c2c(-c3ccccc3)c3cc(Cl)ccc3[nH]c2=O)cc1OC,11%
7,COC(=O)c1ccc(N2C(=O)C3C(C2=O)C2(c4ccccc4)C(=O)C3(c3ccccc3)C(c3ccc(OC)cc3)=C2c2ccc(OC)cc2)cc1 (centres undefined),57% (active)
8,Cc1c(Cl)c(=O)oc2cc(OCc3ccc(Cl)cc3)ccc12,3%
9,COc1ccc(-c2nc3cc(NC(=S)NC(=O)c4ccccc4C)ccc3o2)cc1Cl,56% (active)
10,CCOC(=O)C1=C(C)N(c2ccccc2)C(=O)C1,10%
11,COc1cc(C(=O)N/C(=C/c2cccc([N+](=O)[O-])c2)C(=O)Nc2ccc(C)cc2)cc(OC)c1OC,7%
12,COc1cc(NC(=S)NC(=O)c2cccc(Cl)c2)ccc1NC(=O)c1cc2ccccc2o1,11%
13,COC(=O)c1c(NC(=O)c2ccccc2Br)sc(C)c1C,23%
14,O=C(O)c1ccc(N/N=C/c2c(Cl)ccc(Cl)c2Cl)cc1,51% (active)
15,O=C1C=CC(=O)N1c1cccc(Cl)c1,19%
16,O=C(O)c1ccc2c3c(cccc13)C(=O)N(c1ccccc1)C2=O,21%
17,CSc1ccc(/C=C2\C(=O)NC(=O)N(c3ccc(Br)c(C)c3)C2=O)cc1,0%
18,O=C(NNc1ccc(F)cc1)C(O)(c1ccccc1)c1ccccc1,2%
19,CC1=NN(c2ccc(S(N)(=O)=O)cc2)C(=O)/C1=C\c1ccc(-c2ccc(C(=O)OC(C)C)cc2)o1,25%
20,O=C1c2cccc3c([N+](=O)[O-])ccc(c23)N1c1ccccc1,56% (active)
